A selection: hits, their analogues and other compounds. The true share with any hit is near 5%.
SENP7 block – SENP7 protease inhibitors, primary screen, biochemical, luminescence, uHTS; Sentrin-specific protease 7 (Homo sapiens), Q9BQF6; recombinant SENP7, Z-RLRGG-aminoluciferin luminescence, 40 min; inhibition, % at 5 µM; 330,000 compounds, 1.5% hits; AID 434973, 2010;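 active means inhibition above about 50% at the single test dose, limit read from the data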;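 further: plate controls were DMSO with enzyme for no effect and no enzyme buffer wells for full effect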
AHR act – AHR activators, primary screen, cell-based, luminescence, luciferase reporter, human; Aryl hydrocarbon receptor (Homo sapiens), P35869; AHR-responsive luciferase reporter cells; activation, % at 5 µM; 320,000 compounds, 2.5% hits; AID 2796, 2010; in the data active means activation above about 47%;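 further: 0% = vehicle wells and 100% = reference agonist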
SENP8 block-1 – human SENP8 protease inhibitors, primary screen, biochemical, fluorescence, Nedd8 protein substrate, uHTS; Sentrin-specific protease 8 (Homo sapiens), Q96LD8; recombinant SENP8; inhibition, % at 20 µM; 360,000 compounds, 0.64% hits; AID 602440, 2012; in the data active means inhibition mostly above about 40%, no sharp cut-off; inactive means mostly below about 27%
SENP6 block – SENP6 protease inhibitors, primary screen, biochemical, luminescence, uHTS; Sentrin-specific protease 6 (Homo sapiens), Q9GZR1; Recombinant SENP6 catalytic domain, aminoluciferin luminescence; inhibition, % at 10 µM; 330,000 compounds, 1.8% hits; AID 2599, 2010;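 active means inhibition above about 50% at the single tested dose, limit read from the data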;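 further: plate controls were DMSO wells with enzyme for no effect and DMSO wells lacking enzyme for full effect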
Target sequence (Q9GZR1 628-1112 limits assumed): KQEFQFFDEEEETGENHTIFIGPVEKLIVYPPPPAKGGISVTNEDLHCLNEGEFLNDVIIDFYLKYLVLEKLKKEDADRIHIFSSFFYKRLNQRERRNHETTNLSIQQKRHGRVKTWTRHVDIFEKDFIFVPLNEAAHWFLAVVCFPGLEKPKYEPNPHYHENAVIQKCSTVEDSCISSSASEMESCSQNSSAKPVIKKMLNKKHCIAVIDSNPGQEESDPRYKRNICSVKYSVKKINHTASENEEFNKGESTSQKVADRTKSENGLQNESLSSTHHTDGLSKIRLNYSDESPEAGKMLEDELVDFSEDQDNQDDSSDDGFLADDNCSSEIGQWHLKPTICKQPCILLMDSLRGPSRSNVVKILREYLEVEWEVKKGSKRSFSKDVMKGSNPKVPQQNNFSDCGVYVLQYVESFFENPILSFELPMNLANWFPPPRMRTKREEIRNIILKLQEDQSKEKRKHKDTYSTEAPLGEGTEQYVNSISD
SENP8 block-2 – SENP8 protease inhibitors, primary screen, biochemical, luminescence. 330,000 compounds, 1.2% hits. Sentrin-specific protease 8 (Homo sapiens), Q96LD8. AID 2540, 2010. purified SENP8, Z-RLRGG-aminoluciferin cleavage. inhibition, % at 10 µM; in the data active means inhibition above about 50%
EBI2 block – EBI2 receptor antagonists, beta-arrestin recruitment, primary screen, cell-based, luminescence, 7a,25-OHC stimulation, uHTS. G-protein coupled receptor 183 (Homo sapiens), P32249. 7a,25-OHC stimulated. inhibition, % at 5 µM. 360,000 compounds, 0.81% hits. AID 651636, 2012; in the data active means inhibition above about 38%;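 further: enzyme fragment complementation signal reports receptor beta-arrestin coupling in cells; 0% = agonist plus DMSO wells and 100% = wells without agonist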
SENP8 confirm – SENP8 protease inhibitors, retest, confirmation, biochemical, luminescence, single concentration; shares compounds with SENP7 block; Recombinant SENP8, Z-RLRGG-aminoluciferin luminescence, 60 min; inhibition, % at 12.5 µM; 6,200 compounds, 40% hits; AID 488912, 2010;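 active means mean inhibition across replicates above about 50%, limit read from the data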
SENP6 confirm – SENP6 protease inhibitors, confirmation, biochemical, luminescence, single concentration; shares compounds with SENP7 block; recombinant SENP6, Z-RLRGG-aminoluciferin luminescence; inhibition, % at 12.5 µM; 6,200 compounds, 58% hits; AID 488915, 2010
SENP7 conf – SENP7 protease inhibitors, retest, confirmation, biochemical, luminescence, single concentration; shares compounds with SENP7 block; recombinant SENP7, Z-RLRGG-aminoluciferin luminescence, 40 min; inhibition, % at 12.5 µM; 6,200 compounds, 69% hits; AID 488917, 2010
Casp3 SENP sel – caspase-3 protease inhibitors, confirmation, selectivity assay for SENP inhibitor project, biochemical, single concentration. shares compounds with SENP7 block. purified caspase-3, Z-DEVD-aminoluciferin luminescence, 60 min. inhibition, % at 12.5 µM. 6,200 compounds, 60% hits. AID 488918, 2010;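 active means mean inhibition above about 50%, limit read from the data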;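 further: plate controls were enzyme with DMSO for no effect and wells without caspase-3 for full effect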
SENP luc ctr – interferes with luciferase luminescence in SENP counter-screen; shares compounds with SENP7 block; Pre-incubated SENP8/Z-RLRGG-aminoluciferin, luciferase luminescence interference; inhibition, % at 12.5 µM; 6,200 compounds, 39% hits; AID 488919;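 active means mean inhibition above about 50% when retested at one dose, limit read from the data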;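 further: plate controls were DMSO wells with completed reaction for no effect and substrate without enzyme for full effect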
* marks the source's active call; other numbers are inactive results; · = no result given.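 How the source made its calls, unless noted: active means mean inhibition above about 50% in the one-dose retest (limit read from the data); inactive means the rest.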

SMILES	SENP7 block	AHR act	SENP8 block-1	SENP6 block	SENP8 block-2	EBI2 block	SENP8 confirm	SENP6 confirm	SENP7 conf	Casp3 SENP sel	SENP luc ctr
C=CCOC(=O)c1sc(NC(=O)c2ccc(OC)cc2)nc1C	69*	-10	-126	-30	1	0	14	16	25	15	4
Cn1nnc2cc(C(=O)Nc3ccccc3)ccc21	-10	-7	12	-12	-17	1	·	·	·	·	·
O=C(Nc1ccc2ncccc2c1)c1cccc(Br)c1	22	0	7	53*	29	2	41	37	65*	24	38
COc1ccc(C(N)c2nccc3cc(OC)c(OC)cc23)cc1OC (stereo unspecified)	70*	3	-83	75*	49	8	-26	-13	-6	-9	-7
Fc1cccc(Cc2c(-c3ccccc3)nc3c4ccccc4ccn23)c1	·	·	-392	·	·	5	·	·	·	·	·
O=C(Nc1ccc(F)cc1)Nc1ccc2c(c1)CCC2	30	-2	0	-9	-10	-8	·	·	·	·	·
Cc1oc2ccc(OCc3ccc(Br)cc3)cc2c1C(=O)O	-4	16	11	68*	10	-4	36	80*	63*	56*	27
Cc1cccc(N=Nc2ccc(O)c3ncccc23)c1	26	70*	37	69*	33	32	-15	-2	9	48	1
N#Cc1c(/N=C/c2ccc(Br)s2)sc2c1CCC2	·	·	17	·	·	-5	·	·	·	·	·
Nc1nc(Nc2ccc(Cl)cc2)nc2ccccc12	97*	7	-272	98*	95*	9	96*	97*	101*	93*	95*
Clc1ccc(-c2[nH]ncc2N=Nc2ccccc2)cc1	3	33	19	-10	-7	12	·	·	·	·	·
COc1cccc(NC(=O)c2ccc(OC(F)(F)F)cc2)c1	94*	1	7	88*	85*	44*	66*	79*	98*	87*	38
Cc1nn(C)c(Cl)c1CN1CCN(C2CCCC2)C(CCO)C1 (stereo unspecified)	8	-1	4	-8	2	4	·	·	·	·	·
CCN(CC)S(=O)(=O)c1cc(NC(=O)CSc2nnc(-c3cccs3)o2)ccc1C	9	20	7	11	1	3	·	·	·	·	·
Cc1[nH]n(-c2ccccc2)c(=O)c1C(=O)c1cccc(F)c1	7	0	18	17	1	8	·	·	·	·	·
O=C(/C=C\c1ccco1)Nc1cc([N+](=O)[O-])ccc1F	-2	1	18	-12	-12	-9	·	·	·	·	·
O=C(NNC(=S)Nc1ccccc1Cl)c1ccccc1	91*	13	1	65*	56*	-8	16	22	28	28	34
Cc1nc(-c2coc3cc(O)c(C)cc3c2=O)cs1	98*	9	-143	93*	94*	-12	84*	98*	102*	96*	47
Cc1ccc2nc(-c3ccc(Cl)cc3)c(Cc3cccc(Cl)c3)n2c1	·	·	-391	·	·	31	·	·	·	·	·
Oc1c(Br)cc(Br)cc1C=Nc1ccc2[nH]ncc2c1	28	8	-322	56*	32	3	0	12	-5	5	3
CCCCCCNC(=O)OC12CN(C(=O)OC(C)C)N(C(=O)OC(C)C)CC1(O)CN(S(=O)(=O)c1ccc(C)cc1)C2 (stereo unspecified)	·	·	10	·	·	3	·	·	·	·	·
Oc1ccc(/C=N/Nc2cccc(Cl)n2)c(O)c1	98*	4	-35	97*	97*	5	99*	99*	102*	96*	98*
O=C1CC(O)(C(F)F)Oc2ccc3ccccc3c21 (stereo unspecified)	8	31	-457	29	0	-7	·	·	·	·	·
CCOc1ccc2nc(NC(=O)CSc3cn[nH]n3)sc2c1	1	10	11	67*	15	-14	35	30	50*	41	49
COc1cc(C(=O)NCCC(=O)N2CCC3(CC2)NCCc2[nH]cnc23)cc(OC)c1OC	-2	2	8	20	5	-8	·	·	·	·	·
SMILES	SENP7 block	AHR act	SENP8 block-1	SENP6 block	SENP8 block-2	EBI2 block	SENP8 confirm	SENP6 confirm	SENP7 conf	Casp3 SENP sel	SENP luc ctr
Cc1ccccc1NC(=O)c1ccccc1NC(=O)c1ccco1	-1	26	8	-16	-2	-16	·	·	·	·	·
COc1ccc(-n2c(Cc3cccn3C)nnc2SCC(=O)Nc2ccccc2F)cc1	10	-1	2	-10	-6	36	·	·	·	·	·
Cc1ccc(N=Nc2cc(C)ccc2N)cc1	100*	-1	35	99*	98*	14	99*	100*	103*	97*	96*
O=C(COc1ccc(Cl)cc1Cl)OCn1nnc2ccccc2c1=O	-5	4	17	-12	-7	-1	·	·	·	·	·
Nc1ccc(-c2nc3cc([N+](=O)[O-])ccc3o2)cc1	56*	4	-424	63*	38	1	11	43	85*	54*	10
CSc1nc(N)n2nc(-c3ccc(Cl)cc3)cc2n1	98*	6	3	94*	89*	-3	-4	14	9	31	-6
CC1CC(C)CN(CCCNC(=O)C2CCN(S(=O)(=O)N3CCCCC3)CC2)C1 (stereo unspecified)	101*	0	10	19	-4	-6	7	8	-7	-2	-2
O=C(CNc1cc(S(=O)(=O)N2CCOCC2)ccc1NCC1CCCO1)Nc1ccc(F)c(F)c1 (stereo unspecified)	1	-6	-5	2	8	-1	·	·	·	·	·
